{"source": "PubChem BioAssay AID1851", "about": "(National Center for Advancing Translational Sciences (NCATS), 2009)", "note": "The whole screen tested about 16,000 compounds, of which about 5,700 (36%) were called active. Roughly 24% stayed inconclusive and do not appear here. This is one part of the list. A number with no mark means an inactive call. Calls come from the whole dose curve; as a rule, active = well fitted curve in the direction sought with a large enough effect; inconclusive = small, poorly fitted or top-dose-only effect, or effect the other way; inactive = no such curve, though single readings can be large or run the other way. % is set by controls: 0 for no effect and ±100 for the full control effect."}
{"target": "Cytochrome P450 1A2 (Homo sapiens) (UniProt P05177)", "sequence (P05177 whole entry, looked up)": "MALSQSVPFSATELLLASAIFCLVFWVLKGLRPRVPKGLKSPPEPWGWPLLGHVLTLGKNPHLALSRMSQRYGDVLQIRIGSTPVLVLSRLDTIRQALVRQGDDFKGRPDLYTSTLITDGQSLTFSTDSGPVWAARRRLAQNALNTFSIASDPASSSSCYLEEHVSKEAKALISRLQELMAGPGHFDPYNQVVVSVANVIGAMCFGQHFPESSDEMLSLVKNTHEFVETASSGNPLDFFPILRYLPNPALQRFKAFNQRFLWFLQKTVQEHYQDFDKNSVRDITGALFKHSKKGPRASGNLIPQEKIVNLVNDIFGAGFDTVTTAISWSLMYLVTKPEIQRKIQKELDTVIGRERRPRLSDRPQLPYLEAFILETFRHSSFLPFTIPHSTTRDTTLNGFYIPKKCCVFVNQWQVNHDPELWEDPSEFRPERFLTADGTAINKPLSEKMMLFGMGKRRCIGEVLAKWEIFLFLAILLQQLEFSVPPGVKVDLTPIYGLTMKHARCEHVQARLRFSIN", "test": "Cytochrome panel assay with activity outcomes", "settings": "recombinant CYP, pro-luciferin dealkylation, luminescence, p450-cyp1a2; series mostly up to 57.1 µM"}
{"compound": "COc1ccc(-n2c(=S)[nH]c3cc(C(=O)NCCCN4CCCC4=O)ccc3c2=O)cc1", "AC50": "25100 nM (active)"}
{"compound": "COCCn1c(=O)c(-c2cn(C)c3ccccc23)nc2cncnc21", "AC50": "398 nM (active)"}
{"compound": "Cc1ccc(C(C2C(=O)CC(C)(C)CC2=O)C2C(=O)CC(C)(C)CC2=O)s1", "AC50": "inactive"}
{"compound": "COC(=O)c1[nH]c2cc(OC)ccc2c1NC(=O)c1ccc2c(c1)OCO2", "AC50": "2510 nM (active)"}
{"compound": "N#C/C(=C\\Nc1ccccn1)C(=O)c1ccco1", "activity, negative = inhibition": "-22.9% [at 11.4 µM]"}
{"compound": "c1ccc(CN2c3ccccc3-c3nc4ccccc4n3C2c2ccccn2)cc1", "note": "(stereo unspecified)", "AC50": "4470 nM (active)"}
{"compound": "O=C(C/C=N/OCc1ccc(Cl)cc1Cl)c1ccc(Cl)cc1", "AC50": "2820 nM (active)"}
{"compound": "O=c1c(-c2ccccc2)nc2cnc(Oc3cccc(Cl)c3)nc2n1C1CC1", "AC50": "1580 nM (active)"}
{"compound": "O=C(Nc1cccc(F)c1)/C(=C\\c1ccco1)NC(=O)c1cccs1", "AC50": "4470 nM (active)"}
{"compound": "Cc1ccc(-n2c(SCC(=O)NCc3ccco3)nc3sc4c(c3c2=O)CC(C)(C)SC4)cc1", "AC50": "inactive"}
{"compound": "Cc1cccc(Oc2ncc(-c3ccc(Cl)cc3)cn2)c1C", "AC50": "2240 nM (active)"}
{"compound": "O=C(NCc1cn(-c2ccccc2)nc1-c1ccccc1)c1cc([N+](=O)[O-])cc([N+](=O)[O-])c1", "AC50": "inactive"}
{"compound": "Cc1cnc(CNc2ncncc2-c2ccc(N(C)C)cc2)cn1", "AC50": "3160 nM (active)"}
{"compound": "COc1ccccc1CCn1c(=O)c(-c2cn(C)c3ccccc23)nc2cncnc21", "AC50": "1260 nM (active)"}
{"compound": "Cc1cc(C)c(-c2cc([C@H](C)O/N=C3/[C@H]4OC4[C@@H](O)[C@H]4[C@H]3CCn3c(=O)n(-c5ccccc5)c(=O)n34)on2)c(C)c1", "note": "(stereo partly specified)", "activity, negative = inhibition": "-8.09% [at 11.4 µM]"}
{"compound": "NCCC(=O)NCCc1cnc[nH]1", "AC50": "inactive"}
{"compound": "O=C(O)CCC(=O)N1CCc2cc(S(=O)(=O)NCc3cccs3)ccc21", "AC50": "inactive"}
{"compound": "CC(=O)c1ccc(-n2nnnc2SCC(=O)Nc2cccc(NC(=O)c3ccco3)c2)cc1", "AC50": "501 nM (active)"}
{"compound": "COc1cccc(Cn2c(=O)c(-c3cn(C)c4ccccc34)nc3cncnc32)c1", "AC50": "1000 nM (active)"}
{"compound": "Cc1cc(C)c(O)c(Cc2cccc(Cc3cc(C)cc(C)c3O)c2O)c1", "activity, negative = inhibition": "-14.7% [at 2.29 µM]"}
{"compound": "CCSc1ncnc2c1sc1nc(-c3ccco3)c3c(c12)CC(C)(C)OC3", "AC50": "inactive"}
{"compound": "Cc1ccc(C(C(=O)NC2CCCCC2)N(CC2CCCO2)C(=O)CNC(=O)c2cccs2)cc1", "note": "(stereo unspecified)", "AC50": "inactive"}
{"compound": "NC(=O)c1cc[n+](CC2=C(C(=O)[O-])N3C(=O)[C@@H](NC(=O)Cc4cccs4)[C@@H]3SC2)cc1", "activity, negative = inhibition": "-15.1% [at 25.6 µM]"}
{"compound": "CCC(C)(C)n1nnnc1C(C(C)C)N(Cc1ccco1)Cc1cc2cc3c(cc2[nH]c1=O)OCO3", "note": "(stereo unspecified)", "AC50": "14100 nM (active)"}
{"compound": "CCOC(=O)C1CCN(c2c(NCc3ccc(C(=O)NCCC(C)C)cc3)c(=O)c2=O)CC1", "AC50": "inactive"}
{"compound": "CCCCCCCCCCCCCCCC(=O)NC[C@@H](COP(=O)([O-])OCC[N+](C)(C)C)OCC", "AC50": "inactive"}
{"compound": "Cn1c(=O)n(-c2ccc(Cl)cc2)c(=O)c2c3c(sc21)COC(C)(C)C3", "AC50": "14100 nM (active)"}
{"compound": "Cc1cc(C(=O)Nc2ccc(N3CCOCC3)cc2)c2ccccc2n1", "AC50": "10000 nM (active)"}
{"compound": "CCCCCC/C(C)=C1/SC(=S)NC1=O", "AC50": "2510 nM (active)"}
{"compound": "C[C@@H]1C[C@@H]2[C@H]3CCC4=CC(=O)C=C[C@]4(C)[C@]3(F)[C@@H](O)C[C@@]2(C)[C@@]1(O)C(=O)CO", "AC50": "inactive"}
{"compound": "Cn1cccc1C(=O)N1CCC2(CCCN(Cc3ccccc3)C2)CC1", "AC50": "inactive"}
{"compound": "COc1cccc([C@H](O)Cn2cc(-c3cccc(CON=C(C)C)c3)nn2)c1", "activity, negative = inhibition": "-3.64% [at 11.4 µM]"}
{"compound": "CN1CCc2nc(N)nc(-c3nc(N)nc4c3CN(C)CC4)c2C1", "activity, negative = inhibition": "-3.87% [at 2.29 µM]"}
{"compound": "Cc1ccccc1N(C(=O)Cc1cccs1)C(C(=O)NCC1CCCO1)c1cccnc1", "note": "(stereo unspecified)", "AC50": "inactive"}
{"compound": "Cc1ccc(OCC(=O)Nc2ccc(S(=O)(=O)Nc3onc(C)c3C)cc2)cc1", "AC50": "inactive"}
{"compound": "O=C(C/C=N/OCc1ccc(F)cc1Cl)c1cnc(-c2ccccc2)s1", "AC50": "1780 nM (active)"}
{"compound": "COc1ccccc1CN(Cc1cc2cc3c(cc2[nH]c1=O)OCCO3)Cc1nnnn1Cc1ccco1", "AC50": "17800 nM (active)"}
{"compound": "O=C(CSc1ccc(Cl)cc1)Nc1cccc(NC(=O)c2ccco2)c1", "AC50": "2000 nM (active)"}
{"compound": "COCCn1c(=O)c(-c2ccc(F)cc2)nc2cncnc21", "AC50": "501 nM (active)"}
{"compound": "Oc1ccc(Cc2cc(Cl)cc(Cl)c2O)cc1Cl", "AC50": "1580 nM (active)"}
{"compound": "COc1ccc(O[C@H]2C=C[C@@H](c3ccccc3)O[C@H]2CO/N=C\\C[C@@H]2C=C[C@H](OC(C)=O)[C@H](COC(C)=O)O2)cc1", "activity, negative = inhibition": "1.58% [at 11.4 µM]"}
{"compound": "O=C(Cc1ccccc1)Nc1nc2ccc(Cl)cc2c2nc(-c3ccco3)nn12", "AC50": "200 nM (active)"}
{"compound": "COc1cc(/C=C/C(=O)O)cc(S(=O)(=O)NCCCO)c1OC", "AC50": "inactive"}
{"compound": "COCCn1c(=O)c(-c2cn(C)c3ccccc23)nc2cnc(OCc3ccccc3)nc21", "AC50": "5010 nM (active)"}
{"compound": "COc1cc(OC)c2c(c1)C(=O)c1cc(OC)cc(OC)c1C2=O", "AC50": "2000 nM (active)"}
{"compound": "Cn1cc(-c2nc3cncnc3n(CCN)c2=O)c2ccccc21", "AC50": "6310 nM (active)"}
{"compound": "Cc1cc(C)cc(C(=O)N(NC(=O)Nc2ccc(Cl)cc2)C(C)(C)C)c1", "AC50": "inactive"}
{"compound": "CCOC(=O)CCN1C(=O)[C@H]2[C@H]3[C@H](O)[C@H](O)C/C(=N/OC[C@@H](O)COCc4ccco4)[C@H]3CC[C@@H]2C1=O", "activity, negative = inhibition": "-1.05% [at 11.4 µM]"}
{"compound": "COc1nc(C)nc(Cl)c1NC1=NCCN1", "AC50": "inactive"}
{"compound": "NS(=O)(=O)c1ccc(NCc2cnc3ccccc3n2)cc1", "activity, negative = inhibition": "-18.2% [at 2.29 µM]"}
{"compound": "Cc1ccc(S(=O)(=O)CCCS(=O)(=O)c2ccc(C)cc2)cc1", "AC50": "inactive"}
{"compound": "CN1CC[C@@]2(CCN3CCc4c(oc5ccccc45)[C@@H]3C2)N(C)C1=O", "AC50": "inactive"}
{"compound": "CC(=O)N/N=C/c1cc([N+](=O)[O-])ccc1OCCOc1ccccc1", "AC50": "inactive"}
{"compound": "Cc1cnc(CNc2ncncc2-c2ccoc2)cn1", "AC50": "12600 nM (active)"}
{"compound": "c1ccc(Oc2cc(-c3ccccc3)ncn2)cc1", "AC50": "2820 nM (active)"}
{"compound": "CCC(=O)N1CCN(C(=O)c2ccccc2)CC1", "AC50": "inactive"}
{"compound": "Nc1ccc(S(=O)(=O)NC(=O)c2ccccc2)cc1", "AC50": "inactive"}
{"compound": "CCCC(=O)Nc1nc(C(=O)OCC)cs1", "AC50": "15800 nM (active)"}
{"compound": "Cc1ccccc1C(=O)Oc1ccc(Br)cc1C(=S)N1CCCC1", "AC50": "inactive"}
{"compound": "CCCc1c(O)c2ccccc2n(-c2ccccc2)c1=O", "AC50": "14100 nM (active)"}
{"compound": "COc1cc(/C=N/NC(=O)c2cccnc2)ccc1OC(=O)c1ccco1", "AC50": "12600 nM (active)"}
